The values that follow come from PubChem BioAssay (NCATS).

SMILES strings stand for the structures. Records with an inconclusive call do not appear. Active and inactive are the calls of the source. Unless noted, calls come from the whole dose curve; as a rule, active = well fitted cell-killing curve with a large enough effect; inconclusive = small, poorly fitted or top-dose-only effect; inactive = flat fitted curve, though single readings scatter.

Assay [1] in a line: Cell Viability - LYMP2-020 (AID 986).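 Note: series mostly up to about 92 µM; plate controls were DMSO only for no effect and tetraoctylammonium bromide at 92 µM for full effect; nearly all actives have a fitted effect of over 55% in size.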 The method, boiled down:
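Human lymphoblastoid LYMP2-020 cells (2500/well) preincubated 5 h at 37 C, then treated 24 h at 37 C. Viability measured as intracellular ATP by CellTiter-Glo luminescence after 30 min at room temperature; AC50 from Hill fits.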

The nature of assay [2]: Cell Viability - LYMP2-022 (AID 987).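 Note: 0% = DMSO alone and full effect = tetraoctylammonium bromide at 92 µM; nearly all actives have a fitted effect of over 55% in size.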 The method, boiled down:
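LYMP2-022 lymphoblastoid cells (2500/well, complete medium) were treated with compounds for 24 hours at 37 C; intracellular ATP was then read by CellTiter-Glo luminescence after 30 min at room temperature. AC50 values were derived from Hill-equation fits.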

The nature of assay [3]: Cell Viability - LYMP2-024 (AID 988).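 Note: plate controls were DMSO only for no effect and 92 µM tetraoctylammonium bromide for full effect; nearly all actives have a fitted effect of over 60% in size.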 The essentials:
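Human lymphoblastoid LYMP2-024 cells (2500/well) rested 5 hr, then treated with compound for 24 hr at 37 C in complete medium. Viability was measured as intracellular ATP by CellTiter-Glo luminescence. AC50 values came from Hill-equation fits.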

Assay [4] is described as follows: Cell Viability - LYMP2-026 (AID 989). Note: % is set by controls: 0 for no effect and ±100 for the full control effect; nearly all actives have a fitted effect of over 50% in size. The essentials: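 Human lymphoblastoid LYMP2-026 cells, 2500/well, exposed to compound 24 h at 37 C in complete medium. Viability as intracellular ATP by CellTiter-Glo luminescence; AC50 from Hill fits of qHTS concentration-response.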
Assay [5] in a line: Cell Viability - LYMP1-002 - Assay at 24 hr (AID 993). Note: % is set by controls: 0 for no effect and ±100 for the full control effect. The essentials: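 Human lymphoblastoid LYMP1-002 cells (2500/well) treated 24 h at 37 °C; viability as intracellular ATP by CellTiter-Glo luminescence. Tetraoctylammonium bromide as positive control; AC50 from Hill-equation fits of qHTS concentration-response.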
A short description of assay [6]: Cell Viability - LYMP1-002 - Assay at 40 hr (AID 994).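 Note: 0% = DMSO only and full inhibition = 92 µM tetraoctylammonium bromide; nearly all actives have a fitted effect of over 60% in size.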 The essentials: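 LYMP1-002 human lymphoblastoid cells (2500/well, complete medium) were treated with compounds for 40 hr at 37 C. Intracellular ATP was measured by CellTiter-Glo luminescence, and AC50 values came from Hill-equation fits of concentration-response data; tetraoctylammonium bromide was the positive control.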

The nature of assay [7]: qHTS Assay for Identification of Small Molecule Inducers of Hypoxia Response (AID 2120; active = well fitted curve in the direction sought with a large enough effect in the signal ratio, with a control signal flat, not every such curve was filed as active; the % refers to the signal ratio; note: 0% is about no effect). The method, boiled down: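 HRE-bla ME-180 cells in Opti-MEM with 0.5% dialyzed FBS, pre-plated 4-5 h, then compound titration for 17 h at 37 degrees Celsius. CCF4 loaded 2.5 h at room temperature; 460/530 nm ratio gave %Activity and AC50 for induction.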
For orientation: qHTS replaces the single test concentration by a dilution series.

Assay [8] addresses Estrogen receptor (Homo sapiens) (UniProt P03372). Nature of the assay: qHTS assay for small molecule antagonists of estrogen receptor alpha signaling (AID 588513; active = well fitted curve in the direction sought with a large enough effect in the signal ratio, with a control signal flat, not every such curve was filed as active; the % refers to the signal ratio; note: % is set by controls: 0 for no effect and ±100 for the full control effect). The essentials:
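Beta-lactamase reporter, antagonist mode, HEK 293 GripTite cells; 0.5nM E2 stimulus, 18 h, 37 C; CCF4 dye 2 h RT; fluorescence. IC50 and efficacy from Hill fits, normalized to E2 and DMSO.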

For assay [9] the target is unchanged. As to the kind of experiment: qHTS assay for small molecule agonists of estrogen receptor alpha signaling (AID 588514; calls by dose curve;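 note: 0% = vehicle only and 100% = reference agonist; nearly all actives have a fitted effect of over 70% in size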). The essentials:
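ER-alpha-UAS-bla GripTite HEK293 cells, 5000/well in 2% charcoal/dextran-stripped FBS medium, treated with compound titrations 18 h at 37 C. CCF4 beta-lactamase read by fluorescence after 2 h RT; normalised to 20 nM 17-beta-estradiol (100%) and DMSO (0%), Hill fit for EC50 and efficacy.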

Assay [10] is described as follows: qHTS assay for small molecule antagonists of peroxisome proliferator-activated receptor delta signaling (AID 588535; active = well fitted inhibition curve with a large enough effect in the signal ratio, with a control signal flat, not every such curve was filed as active; the % refers to the signal ratio;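 for max response: cells co-treated with a PPAR-delta agonist as stimulator during compound exposure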). Conditions: HEK293T PPARd-UAS-bla, beta-lactamase FRET ratio, 18 h; 460 nm channel. The method, boiled down:
(§1)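 Antagonist-mode beta-lactamase reporter (GeneBLAzer PPAR-delta-UAS-bla) in HEK293T cells, 2% charcoal/dextran FBS, 4000 cells/well. Compound titrations, 18 h at 37 C; CCF4 ratio read, IC50 and efficacy from Hill fits.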

The target in assay [11] is Peroxisome proliferator-activated receptor delta (Homo sapiens) (UniProt Q03181). The assay is described as above. The essentials: as §1
Chain of Peroxisome proliferator-activated receptor delta (Homo sapiens) (Q03181 whole entry, looked up): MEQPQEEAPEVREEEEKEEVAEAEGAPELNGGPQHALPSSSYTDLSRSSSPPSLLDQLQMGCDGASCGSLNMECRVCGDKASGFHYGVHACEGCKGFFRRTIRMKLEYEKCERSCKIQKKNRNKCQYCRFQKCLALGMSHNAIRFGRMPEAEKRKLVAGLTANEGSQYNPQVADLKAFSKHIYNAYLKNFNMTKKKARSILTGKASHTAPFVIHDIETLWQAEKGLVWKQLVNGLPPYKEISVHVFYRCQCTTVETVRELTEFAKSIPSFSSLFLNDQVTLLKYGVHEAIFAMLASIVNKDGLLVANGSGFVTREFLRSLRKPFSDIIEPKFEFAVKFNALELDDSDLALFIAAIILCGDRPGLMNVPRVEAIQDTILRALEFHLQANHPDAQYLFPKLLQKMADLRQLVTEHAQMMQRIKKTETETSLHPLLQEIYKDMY
For assay [12], the target named is Peroxisome proliferator-activated receptor gamma (Homo sapiens) (UniProt P37231). Nature of the assay: qHTS assay for small molecule agonists of peroxisome proliferator-activated receptor gamma signaling (AID 588536; active = well fitted curve in the direction sought with a large enough effect in the signal ratio, with a control signal flat, not every such curve was filed as active; the % refers to the signal ratio;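 note: 0% = DMSO basal wells and 100% = rosiglitazone at 2 µM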). The essentials: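 GeneBLAzer PPAR-gamma-UAS-bla HEK293 cells in 1% charcoal/dextran-treated FBS medium were treated 16 h at 37 C with compounds. Beta-lactamase activity was read by CCF4 ratio (460/530 nm). Response was normalized to 2 uM rosiglitazone (100%) and DMSO, then Hill-fitted for EC50 and efficacy.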
Chain of Peroxisome proliferator-activated receptor gamma (Homo sapiens) (P37231 whole entry, looked up): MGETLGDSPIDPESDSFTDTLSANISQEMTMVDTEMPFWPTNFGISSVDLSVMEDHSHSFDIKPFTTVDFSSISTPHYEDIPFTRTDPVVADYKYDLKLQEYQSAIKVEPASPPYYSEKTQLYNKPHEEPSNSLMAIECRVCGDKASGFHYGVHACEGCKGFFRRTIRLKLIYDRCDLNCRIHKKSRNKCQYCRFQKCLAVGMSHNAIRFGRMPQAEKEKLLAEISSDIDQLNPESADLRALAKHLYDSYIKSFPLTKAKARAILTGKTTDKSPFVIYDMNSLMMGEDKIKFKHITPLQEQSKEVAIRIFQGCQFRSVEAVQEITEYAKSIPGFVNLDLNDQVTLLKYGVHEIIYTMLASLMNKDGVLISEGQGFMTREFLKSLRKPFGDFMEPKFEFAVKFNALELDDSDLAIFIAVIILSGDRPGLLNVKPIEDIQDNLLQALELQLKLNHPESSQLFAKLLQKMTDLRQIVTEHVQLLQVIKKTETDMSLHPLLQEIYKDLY

In assay [13] the target is Vitamin D3 receptor (Homo sapiens) (UniProt P11473). Nature of the assay: qHTS assay for small molecule antagonists of vitamin D receptor signaling (AID 588541; calls by dose curve;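 note: receptor activated by calcitriol during compound treatment; series mostly up to about 77 µM; % is set by controls: 0 for no effect and ±100 for the full control effect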). The essentials:
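VDR-UAS-bla HEK293T cells in 2% charcoal-stripped FBS were stimulated with 1-alpha,25-dihydroxyvitamin D3 (3 nM final) plus compound for 16 h at 37 C. The beta-lactamase CCF4 readout was normalized to 50 nM agonist and DMSO, and Hill fits gave IC50.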

For assay [14] the target is unchanged. As to the kind of experiment: qHTS assay for small molecule agonists of vitamin D receptor signaling (AID 588543; calls by dose curve;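 note: 0% = DMSO basal and 100% = reference agonist control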). The method, boiled down: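 β-lactamase reporter, VDR-UAS-bla HEK293T, agonist mode. Cells plated 5 h at 37 °C, compound titration 16 h at 37 °C, CCF4 dye 2 h RT, ratio 460/530 nm. Hill fit → EC50, efficacy vs 50 nM 1α,25-(OH)2D3.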
Assay [15] deals with Bile acid receptor (Homo sapiens) (UniProt Q96RI1). Nature of the assay: qHTS assay for small molecule antagonists of farnesoid X receptor signaling (AID 588526; calls by dose curve; note: % is set by controls: 0 for no effect and ±100 for the full control effect). The method, boiled down: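 Antagonist mode: titrated compounds tested against chenodeoxycholic acid stimulation (normalized to 50 uM CDCA and DMSO) in GeneBLAzer HEK293T cells for 16 h. Beta-lactamase read by CCF4 fluorescence; IC50 from Hill fits.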
Chain of Bile acid receptor (Homo sapiens) (Q96RI1 whole entry, looked up): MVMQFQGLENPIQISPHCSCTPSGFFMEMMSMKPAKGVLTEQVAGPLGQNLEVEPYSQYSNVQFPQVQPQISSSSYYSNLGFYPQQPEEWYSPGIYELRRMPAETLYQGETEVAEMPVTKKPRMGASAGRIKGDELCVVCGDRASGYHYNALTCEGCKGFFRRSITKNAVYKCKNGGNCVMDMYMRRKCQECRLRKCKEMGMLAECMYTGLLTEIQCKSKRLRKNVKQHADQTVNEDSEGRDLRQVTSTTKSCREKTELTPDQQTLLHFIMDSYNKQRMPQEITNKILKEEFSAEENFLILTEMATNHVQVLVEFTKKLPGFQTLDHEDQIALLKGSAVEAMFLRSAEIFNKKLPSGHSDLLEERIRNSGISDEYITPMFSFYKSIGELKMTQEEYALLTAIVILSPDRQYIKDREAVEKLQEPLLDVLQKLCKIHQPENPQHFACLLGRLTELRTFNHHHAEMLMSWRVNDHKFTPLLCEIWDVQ

Assay [16] deals with Glucocorticoid receptor (Homo sapiens) (UniProt P04150). Nature of the assay: qHTS assay for small molecule agonists of glucocorticoid receptor signaling (AID 588532; active = well fitted curve in the direction sought with a large enough effect in the signal ratio, with a control signal flat; the % refers to the signal ratio;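 note: 100% = dexamethasone at 0.1 µM and 0% = DMSO only wells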). To be noted: HeLa MMTV-bla, beta-lactamase ratio, agonist, 18 h; stronger effect = higher value; percent of dexamethasone control, DMSO zero. The method, boiled down:
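Cells were plated and rested 3-5 h at 37 C, compounds were added in titration and incubated 18 h, then CCF4 substrate was loaded for 2 h at RT before reading blue/green fluorescence. EC50 came from Hill-equation fitting.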

Assay [17] deals with Peroxisome proliferator-activated receptor gamma (Homo sapiens) (UniProt P37231). Nature of the assay: qHTS assay for small molecule antagonists of peroxisome proliferator-activated receptor gamma signaling (AID 588537; active = well fitted inhibition curve with a large enough effect in the signal ratio, with a control signal flat, not every such curve was filed as active; the % refers to the signal ratio;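 note: reporter cells co-stimulated with 50 nM rosiglitazone agonist during compound treatment; % of control where 0% means no effect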). The method, boiled down: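 PPARγ-UAS-bla HEK293 cells (3000/well) in 1% charcoal/dextran-stripped FBS are treated with compound, then stimulated with 50 nM rosiglitazone for 16 h at 37 °C. Read-out is CCF4 β-lactamase fluorescence after 2 h at RT. IC50 comes from Hill fits normalised to rosiglitazone and DMSO.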

Assay [18] concerns the target Glucocorticoid receptor (Homo sapiens) (UniProt P04150). As to the kind of experiment: qHTS assay for small molecule antagonists of glucocorticoid receptor signaling (AID 588533; active = well fitted inhibition curve with a large enough effect in the signal ratio, with a control signal flat, not every such curve was filed as active; the % refers to the signal ratio; note: % is set by controls: 0 for no effect and ±100 for the full control effect). The essentials:
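Antagonist-mode qHTS: compound titrations added to GRE-bla HeLa cells, then dexamethasone 2 nM final; 18 h, 37 C. CCF4 FRET fluorescence normalized to dexamethasone and DMSO; IC50 from Hill fit.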

Chain of Vitamin D3 receptor (Homo sapiens) (P11473 whole entry, looked up): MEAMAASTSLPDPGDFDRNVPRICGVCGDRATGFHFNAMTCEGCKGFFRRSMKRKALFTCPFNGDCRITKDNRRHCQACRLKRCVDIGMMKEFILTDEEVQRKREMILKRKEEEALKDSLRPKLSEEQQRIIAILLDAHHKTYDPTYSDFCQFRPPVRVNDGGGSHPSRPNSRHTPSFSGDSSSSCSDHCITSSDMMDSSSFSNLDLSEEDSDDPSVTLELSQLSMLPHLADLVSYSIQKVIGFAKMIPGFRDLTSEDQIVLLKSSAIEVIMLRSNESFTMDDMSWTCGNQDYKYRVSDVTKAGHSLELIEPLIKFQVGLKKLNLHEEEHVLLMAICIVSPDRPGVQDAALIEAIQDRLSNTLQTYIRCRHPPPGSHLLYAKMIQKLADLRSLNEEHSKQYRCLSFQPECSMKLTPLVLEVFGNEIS
Chain of Estrogen receptor (Homo sapiens) (P03372 whole entry, looked up): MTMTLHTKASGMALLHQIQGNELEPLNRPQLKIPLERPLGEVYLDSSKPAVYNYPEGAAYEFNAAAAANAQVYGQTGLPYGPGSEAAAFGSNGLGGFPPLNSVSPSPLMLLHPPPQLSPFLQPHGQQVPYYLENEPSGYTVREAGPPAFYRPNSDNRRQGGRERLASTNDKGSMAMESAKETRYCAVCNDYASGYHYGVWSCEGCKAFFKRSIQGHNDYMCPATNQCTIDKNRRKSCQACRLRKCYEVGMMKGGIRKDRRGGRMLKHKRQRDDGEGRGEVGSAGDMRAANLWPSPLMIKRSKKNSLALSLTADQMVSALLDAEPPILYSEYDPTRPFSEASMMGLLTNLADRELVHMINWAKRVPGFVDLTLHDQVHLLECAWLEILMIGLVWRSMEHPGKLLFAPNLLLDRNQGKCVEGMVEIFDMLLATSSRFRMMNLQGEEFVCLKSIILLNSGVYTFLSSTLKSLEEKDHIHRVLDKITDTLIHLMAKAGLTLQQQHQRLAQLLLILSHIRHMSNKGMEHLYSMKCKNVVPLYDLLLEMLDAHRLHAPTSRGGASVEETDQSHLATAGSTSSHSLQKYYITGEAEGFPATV
Chain of Glucocorticoid receptor (Homo sapiens) (P04150 whole entry, looked up): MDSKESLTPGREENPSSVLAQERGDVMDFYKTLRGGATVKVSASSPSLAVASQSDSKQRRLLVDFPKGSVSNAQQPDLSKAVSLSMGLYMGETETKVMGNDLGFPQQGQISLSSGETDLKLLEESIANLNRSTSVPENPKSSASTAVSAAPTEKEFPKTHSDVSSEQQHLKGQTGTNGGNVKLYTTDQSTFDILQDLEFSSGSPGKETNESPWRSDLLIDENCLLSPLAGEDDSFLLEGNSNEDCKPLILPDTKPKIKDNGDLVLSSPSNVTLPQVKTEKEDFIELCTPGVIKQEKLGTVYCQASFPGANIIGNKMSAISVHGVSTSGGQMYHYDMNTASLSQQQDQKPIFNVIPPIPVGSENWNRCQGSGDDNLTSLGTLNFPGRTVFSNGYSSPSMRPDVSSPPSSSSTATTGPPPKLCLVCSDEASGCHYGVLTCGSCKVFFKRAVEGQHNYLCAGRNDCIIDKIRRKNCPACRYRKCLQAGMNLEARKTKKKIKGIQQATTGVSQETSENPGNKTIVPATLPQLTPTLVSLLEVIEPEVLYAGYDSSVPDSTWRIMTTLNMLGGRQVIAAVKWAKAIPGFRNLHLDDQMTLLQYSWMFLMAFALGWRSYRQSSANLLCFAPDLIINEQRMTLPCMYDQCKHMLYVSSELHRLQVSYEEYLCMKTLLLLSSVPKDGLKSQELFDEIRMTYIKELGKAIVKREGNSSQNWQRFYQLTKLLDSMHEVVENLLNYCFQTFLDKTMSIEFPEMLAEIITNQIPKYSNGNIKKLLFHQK

For `CC(=O)OCc1ccco1`, the Potency result in assay [1], in assay [2], in assay [3], in [5], in assay [6] and in assay [9] was “inactive” throughout. Also, the Potency result in assay [11] was “inactive”. Besides, the result in [4], in assay [7], in [8], in [12], in [13] and in assay [14] was inactive. Moreover, in assay [10], the max response is -12.4%.

For the molecule `COC(=O)CCC(=O)OC`, the Potency entry in assay [1], in assay [2], in assay [3], in assay [5] and in assay [6] was “inactive” each time. Further, the result in [4], in assay [7], in [8], in assay [15], in [12] and in [17] was inactive. For the same molecule, the outcome in assay [13] and in assay [14] was inactive. Moreover, the activation in assay [16] is -3.79% (inactive). Also, the max response in assay [10] is -38.8%.

Consider `Cc1ccccc1C(N)=O`, for which the Potency result in assay [1], in assay [2], in [3], in assay [5] and in assay [6] was “inactive” each time. Further, the result in [4], in [7], in assay [8], in assay [15], in assay [18] and in assay [12] was inactive. Besides, in assay [17], the call was inactive. Besides, in [16], the activation is -0.107% (inactive). Also, in [10], the max response was found to be 16.7%.

For the molecule `O=C(O)CNC(=O)c1ccc(CO)o1`, the Potency entry in assay [1], in assay [2], in [3], in assay [5], in [6] and in assay [9] was “inactive” in each case. Besides, the molecule was classed as inactive in assay [4], in [7], in assay [8], in assay [12] and in assay [17]. Further, in assay [10], the max response is 35.1%.

As to `Nc1nc2ccccc2[nH]1`, the Potency result in [1], in assay [2], in assay [3], in [5] and in assay [6] was “inactive” throughout. For the same molecule, the result in [7], in assay [8], in assay [15], in assay [18], in assay [12] and in assay [17] was inactive. Further, the molecule was classed as inactive in [13] and in [14]. Further, the activation in assay [16] was 0.673% (inactive).

Regarding `CCC=O`, the Potency result in assay [1], in [2], in assay [3], in assay [5], in assay [6] and in assay [9] was “inactive” in each case. Further, the Potency result in [11] is “inactive”. In addition, the outcome in assay [4], in assay [7], in assay [8], in assay [12], in assay [13] and in assay [14] was inactive. In addition, in [10], the max response is -3.11%.

For `CC(=O)c1nccs1`, the Potency entry in assay [1], in [2], in [3], in assay [5], in assay [6] and in assay [11] was “inactive” throughout. Further, the molecule was classed as inactive in [4], in [7], in assay [8], in assay [18], in assay [12] and in [13]. Moreover, the result in assay [14] was inactive. In addition, the activation in assay [16] was -5.55% (inactive). The max response in assay [10] is -6.53%.

`Cc1cccc([N+](=O)[O-])c1C(=O)O`: the Potency result in assay [1], in assay [2], in assay [3], in [5], in [6] and in assay [11] was “inactive” each time. Besides, the outcome in assay [4], in assay [7], in assay [8], in assay [15], in assay [17] and in assay [13] was inactive. Moreover, the result in assay [14] was inactive. Moreover, in [16], the activation is 4.26% (inactive). In addition, the max response in [10] was determined as 7.62%.

With `O=C(Cl)c1c(Cl)cccc1Cl`, the Potency result in [1], in [3], in assay [5], in assay [6] and in assay [11] was “inactive” throughout. Also, the result in assay [4], in [7], in [8], in assay [18], in assay [13] and in [14] was inactive. For the same molecule, the activation in assay [16] is -4.67% (inactive). In assay [10], the max response is -5.79%.

As to `NC(=O)NC(N)=O`, the Potency entry in assay [1], in assay [2], in assay [3], in [5], in assay [6] and in assay [9] was “inactive” each time. For the same molecule, the Potency result in assay [11] was “inactive”. For the same molecule, the result in [7] and in [8] was inactive. In addition, in [10], the max response is 34.3%.
